# GIRK2 activator – Activates human GIRK2-containing potassium channels; P48051; 34,000 tested, under 10 active; activation (% efficacy), % for hits at 37.5 µM; HEK293 GIRK2/NPY4 cells, thallium flux fluorescence; AID 1259324;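 active = primary screen hit, no activity in plain HEK293 cells, and in GIRK2-only cells above 5% efficacy rising with concentration; inactive = the rest, including fluorescent compounds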;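 also: efficacy is normalized control-subtracted fluorescence 15 s after thallium addition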
# GluA2 TARP mod – modulates AMPAR-stargazin complexes; HEK293 GluA2+stargazin, membrane potential dye (FDSS), glutamate EC50; hits were called plate by plate, in both directions; hit rate 3.5% among 40,000; AID 1259245; O88602+P19491; calls only at 30 µM;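 active = any of four per-well response measures lying three or more SD from its plate-wide compound average, in either direction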
# Calls only; – = inactive; · = no result given; + = active, no number. The sample as a whole holds a higher share of hits than the screen did.
SMILES,GIRK2 activator,GluA2 TARP mod
COc1ccc(Cl)cc1NC(=O)C(=O)N1CCN(c2ccc(F)cc2)CC1,·,–
CCOC(CNC(=O)C(=O)Nc1ccc(N2CCCS2(=O)=O)cc1)OCC,·,–
COc1ccc(C(CNC(=O)C(=O)NC2CCCC2)N2CCOCC2)cc1 (stereo not drawn),–,–
COc1ccccc1C1(CNC(=O)Nc2cccc(C(F)(F)F)c2)CCOCC1,–,–
O=C(Nc1ccc(-c2cn3ccsc3n2)cc1)NC1CCCCC1,–,+
CCOC(=O)CCC(=O)Nc1cccc(N2CCCC2=O)c1,–,–
COc1cccc(C(=O)NCCOc2ccc3nnc(-c4ccccc4Cl)n3n2)c1,–,–
Cc1ccc(S(=O)(=O)/C(C#N)=C/N2CCN(Cc3ccccc3)CC2)cc1C,–,+
CCc1ccccc1NC(=O)CN(c1ccc(C)cc1)S(=O)(=O)c1ccsc1C(=O)OC,–,+
O=C(NCC(c1ccc(F)cc1)N1CCOCC1)NC1CCCCC1 (stereo not drawn),·,–
CS(=O)(=O)N1CCN(CCn2cccn2)CC1,–,–
NC(=O)CSc1nc(-c2ccccc2)c(NC(=O)c2ccccc2)s1,–,–
Cc1cc(C)cc(OCC(O)Cn2c(C3CC(=O)N(Cc4ccccc4)C3)nc3ccccc32)c1 (stereo not drawn),–,–
CCN(CC)CC(=O)NCc1ccccc1,·,–
O=C(Cn1cnc2c(sc3cccc(F)c32)c1=O)Nc1ccc(Cl)cc1,–,·
CCN1CCc2c(sc(NC(=O)c3cc4ccccc4o3)c2-c2nc3ccccc3s2)C1,·,–
O=S(=O)(CCCOc1ccc(F)cc1)NC1CCN(Cc2ccccc2)CC1,–,+
O=C(c1cccs1)N1CCN(c2cc(N3CCCC3)ncn2)CC1,–,+
NC(=O)CSc1nc(-c2ccccc2)c(N)s1,–,–
CCOc1cn(-c2ccc(F)cc2)nc1C(=O)N1CC(C)CC(C)C1 (stereo not drawn),–,+
CCN(C1CCCCC1)S(=O)(=O)c1ccc(C(=O)Nc2ncnc3sccc23)cc1,–,+
COc1ccc2c(CC(=O)Nc3ccccc3C)cc(=O)oc2c1,–,–
Cc1ccc2nc3c(cc(C(=O)NC4CCCC4)n3C)c(=O)n2c1,–,–
Cc1ccc(S(=O)(=O)Nc2ccc3c(c2)N(S(=O)(=O)c2ccc(C)cc2)CCC3)cc1,–,–
Cc1cccc(C(=O)N2CCN(c3nc(C)cc(N4CCCCC4)n3)CC2)c1,·,+
SMILES,GIRK2 activator,GluA2 TARP mod
Cc1cn2c3c(=O)n(Cc4ccccc4Cl)c(=O)n(C)c3nc2n1CCO,–,–
COc1ccccc1CNC(=O)CC1CCCCN1S(=O)(=O)c1ccc(Cl)cc1 (stereo not drawn),·,–
CCN(C(=O)C1CCN(c2ccc(-c3ccccc3OC)nn2)CC1)C1CCCCC1,–,+
Cc1cc(NC(=O)c2c(F)cccc2F)n(-c2nc3c(cnn3-c3ccc(C)c(C)c3)c(=O)[nH]2)n1,–,+
Cc1ccccc1OCC(=O)NCC1CCN(Cc2ccco2)CC1,–,·
COc1ccc(C(=O)Nc2cc(C3CC3)nn2-c2nc(C(C)C)cc(=O)[nH]2)cc1OC,–,+
CC(=O)Nc1ccc2c(c1)CCCN2S(=O)(=O)c1ccc(C)cc1,·,–
Cc1ccc(S(=O)(=O)CCCC(=O)Nc2nc(-c3cc([N+](=O)[O-])cs3)cs2)cc1,–,+
N#CC1=Cc2ccc(-c3ccccc3)n2C1=N,–,–
CCOc1ccc2ccccc2c1C(=O)NCCOc1ccccc1,–,+
O=C1c2ccccc2C(O)(Cc2ccccc2)N1C(c1ccccc1)c1ccccc1 (stereo not drawn),·,+
Cc1ccc(S(=O)(=O)/C(C#N)=C/N2CCN(c3ccc(F)cc3)CC2)cc1,–,–
C=CCN(CC=C)C(=O)c1cc(-c2ccccc2)nc2ccccc12,·,+
O=C(NCCc1ccsc1)C(=O)Nc1ccc2c(c1)OCO2,–,–
CSc1nn(CC(=O)Nc2ccc3c(c2)OCO3)c(N)c1S(C)(=O)=O,–,–
COc1ccc(S(=O)(=O)Nc2ccc3c(c2)CCCN3C(=O)c2ccccc2)cc1F,·,–
CCC(=O)NCCOc1ccc(-c2cccs2)nn1,–,–
O=S(=O)(NCCCN1CCOCC1)c1cccc2cnccc12,–,–
CC(O)CNc1nc2c(c(=O)[nH]c(=O)n2C)n1CC(O)COc1ccc(Cl)cc1 (stereo not drawn),·,–
O=C(Cn1nc(S(=O)(=O)c2ccccc2)ccc1=O)Nc1ccc(Cl)cc1,–,+
Cc1cccc(OCC(O)Cn2c(N3CCN(c4ccccc4)CC3)nc3c2c(=O)n(C)c(=O)n3C)c1 (stereo not drawn),·,–
O=C(c1cccs1)N1CCN(c2ccc(Nc3cccnc3)nn2)CC1,–,–
Cc1cc(=O)[nH]c(-n2nc(C)c(CCC(=O)NCCc3ccccc3)c2C)n1,–,–
Cc1ccsc1C(O)CNC(=O)Cc1ccccc1Cl (stereo not drawn),–,–
CCc1nc2sc(C(c3ccccc3Cl)N3CCN(Cc4ccccc4)CC3)c(O)n2n1 (stereo not drawn),·,–
SMILES,GIRK2 activator,GluA2 TARP mod
COc1ccc(S(=O)(=O)CC(=O)Nc2nc(-c3ccc(Cl)c(Cl)c3)cs2)cc1,–,–
O=C(NCCCn1cccc1)c1ccccc1,–,+
CCOc1ccc(NC(=O)CCc2c(C)nn(-c3nc(C)cc(=O)[nH]3)c2C)cc1,–,–
COc1ccc(NC(=O)C(=O)NCC2CCN(C(C)C)CC2)cc1OC,–,–
Cn1nc(NC(=O)c2ccco2)c2c1NC(=O)CC2c1ccccc1 (stereo not drawn),–,–
Cc1cc(C(=O)Nc2cc(Cl)cc(Cl)c2)on1,–,–
CCOc1ccccc1C(=O)NCC(O)(c1ccccc1)C1CC1 (stereo not drawn),·,+
COc1cccc(Cn2c(SCc3nc(-c4ccc(C)cc4)no3)nc3ccsc3c2=O)c1,–,–
Cc1nn2c(N3CCN(c4ccccn4)CC3)cc(C(C)C)nc2c1-c1ccccc1,–,–
Cc1cc(C)c(S(=O)(=O)n2nc(C)c(C)c2C)c(C)c1,·,+
CN1CCN(c2nc3c(c(=O)n(C)c(=O)n3C)n2CC(O)COc2ccccc2)CC1 (stereo not drawn),·,+
COc1ccc(Nc2nc(C)c([N+](=O)[O-])c(N3CCCC3)n2)c(OC)c1,–,–
CC(C)S(=O)(=O)c1cccc(C(=O)Nc2cccc3c2C(=O)NC3=O)c1,–,–
COCCn1c(=NC(=O)CS(=O)(=O)c2ccc(OC)cc2)sc2cc(F)cc(F)c21,–,–
COc1ccc(-c2noc(Cn3cnc4c(nnn4-c4ccccc4)c3=O)n2)c(OC)c1,–,–
COc1ccc(S(=O)(=O)NCC(C)(O)C2CC2)cc1Cl (stereo not drawn),–,–
O=C(NCCCn1cccc1)c1ccccc1C(F)(F)F,–,–
O=C(CCN1C(=O)c2ccccc2S1(=O)=O)Nc1ccc(S(=O)(=O)Nc2nccs2)cc1,–,–
COC(=O)c1ccc(NC(=O)Cn2cnc(C(C)C)cc2=O)cc1,–,–
CC(O)(CNC(=O)c1cc(Cl)ccc1Cl)c1ccc2c(c1)OCO2 (stereo not drawn),–,–
COc1cc(/C=C/C(=O)NCCCn2cccc2)cc(OC)c1OC,–,+
CN1CCOc2ccc(NS(=O)(=O)c3ccc(-c4ccccc4)cc3)cc2C1=O,·,–
O=C(Nc1ccc2c(c1)N(C(=O)C1CCCO1)CC2)c1ccc(C(F)(F)F)cc1 (stereo not drawn),–,+
O=C(CCCS(=O)(=O)c1ccccc1)Nc1nc2ccc(Br)cc2s1,–,–
